“And” between values parts separate entries of the source, which are not always exact repeats. Equal entries are not always repeated. Records with an inconclusive call do not appear. For some of these results: Results with a measured potency or affinity are listed apart. The source made the active and inactive calls. Unless noted, no stated cut-off is given here; in the data, active means inhibition above about 80%; inactive means the rest. Where a SMILES comes first, the peptide text is derived from it. [ ]: non-standard residue; d: D form. The star is where a group is joined. Sta = CC(C)C[C@H](N)[C@@H](O)CC(=O)O; Isovaleryl = CC(C)CC(=O)*
Key:
[1] = chitosan synthesis blockers in C. neoformans – flow cytometry, Cibacron Brilliant Red staining (AID 1347148; call rule not given here;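 further: compound exposure lasted three days at 37 degrees C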); conditions: Cryptococcus neoformans chitosan, stronger effect = lower value; at 10 µM unless noted
[2] = biological target: ATP-dependent translocase ABCB1 (Homo sapiens) (UniProt P08183); experiment: P-glycoprotein substrate transport blockade – cell-based (AID 377; in the data active means fluorescence slope change above about 50%); conditions: MDR1-expressing cells, fluorescent substrate accumulation slope; stronger effect = higher value; concentration not given here
[3] = blockers of polyQ-driven CASP3 activation – cell-based (AID 1583); conditions: polyglutamine-induced caspase-3 activation, cell assay; stronger effect = higher value;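 tested at 10 µM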
[4] = yeast 75Q aggregation reduction – 75Q-TubU reporter (AID 1593); conditions: Yeast 75Q polyglutamine aggregation reporter
[5] = restoration of touch response, mutant HTT neurons – whole organism, C. elegans mechanosensory neurons, N-terminal huntingtin (AID 1599); conditions: C. elegans polyQ-huntingtin mechanosensory neurons, stronger effect = higher value
[6] = blockers of cytochrome c efflux from mitochondria – biochemical, purified mitochondria (AID 1603); conditions: stronger effect = lower value;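 further: mouse liver mitochondria challenged with calcium chloride; signal normalized to the plate average as 100%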
[7] = polyglutamine aggregate formation blockers (AID 1604); conditions: polyglutamine-induced protein aggregation inhibition assay; stronger effect = higher value; tested at 2.5 µM
[8] = glutamate transport activators, MN-1 cells, MN-1 cell line (AID 1612); conditions: MN-1 motor neuron cells, stronger effect = higher value;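 further: tested at 1 µM final; 0% = mean of DMSO vehicle wells on each plate; positive means more glutamate uptake than control and negative means less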
[9] = GFP-Q80 aggregate reduction, neuronal-like cells, cell-based, NGF-treated PC12, GFPQ80 (AID 1614); conditions: PC12 NGF-treated GFP-polyQ80 inclusion reduction;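 further: lower means fewer inclusions and 0 means no inclusions at all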
[10] = 75Q-TubH aggregate inhibition, S. cerevisiae, yeast (AID 1616); conditions: S. cerevisiae 75Q-TubH polyglutamine aggregation suppression; stronger effect = higher value
[11] = growth inhibition, single agents and combos, LFS_MB_1R, cell-based, cisplatin or BGB combos, synergistic combos for chromothripsis tumors (AID 1671452); conditions: LFS_MB_1R medulloblastoma cells, stronger effect = higher value;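 further: cells exposed for 96 hours before readout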
[12] = growth inhibition, single agents and combos, CRL2098, cell-based, BGB or cisplatin IC20 combos, synergistic combos for chromothripsis tumors (AID 1671454); conditions: CRL2098 osteosarcoma cells, drug combinations, stronger effect = higher value;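 further: cells exposed for 96 h before readout; 0% = vehicle DMSO and 100% = killing by high DMSO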
[13] = growth inhibition, single agents and combos, HD-MB03, cell-based, BGB or cisplatin IC20 combos, synergistic combos for chromothripsis tumors (AID 1671455; in the data active means inhibition above about 83%;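 further: 0% = vehicle DMSO and 100% = high DMSO as cytotoxic control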); conditions: HD-MB03 medulloblastoma cells, stronger effect = higher value
[14] = growth inhibition, single agents and combos, UWB1.289, cell-based, BGB or cisplatin combos, synergistic combos for chromothripsis tumors (AID 1671456); conditions: UWB1.289 ovarian carcinoma cells, stronger effect = higher value;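 further: cells exposed to compound for four days; 0% = vehicle DMSO and 100% = killing by high DMSO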
[15] = growth inhibition, single agents and combos, LFS_MB_2R, cell-based, cisplatin combos, synergistic combos for chromothripsis tumors (AID 1671457); conditions: LFS_MB_2R medulloblastoma cells, stronger effect = higher value;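 further: cells exposed to compound for four days before readout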
[16] = UWB1.289_BRCA1 ovarian cancer growth, cell-based, BGB or cisplatin combinations (AID 1671459); conditions: UWB1.289 BRCA1 ovarian carcinoma, drug combinations, stronger effect = higher value
[17] = drug combination toxicity in non-malignant astrocytes – cell-based, BGB or cisplatin IC20 combos, cytotoxicity control for chromothriptic childhood tumor combination screen (AID 1671460); conditions: Human astrocytes, viability inhibition, drug combinations, at 0.5 µM, stronger effect = higher value;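 further: cells exposed to compounds for 96 hours before viability readout; 0% = vehicle and 100% = killing control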
[18] = signal quenchers or enhancers, Cy5 substrate/SSB – biochemical, NIH Clinical Collection, E. coli SSB, artefact control for HCV NS3 helicase inhibitor project (AID 743268; call rule not given here); conditions: Cy5-oligo bound E. coli SSB, fluorescence interference
[19] = test system: Hepatitis C virus NS3 helicase; experiment: blockers of NS3h binding to DNA – biochemical, fluorescence polarization, NIH Clinical Collection, primary screen (AID 743270; call rule not given here); conditions: NS3 helicase binding to Cy5-dT15 DNA, stronger effect = higher value, concentration not given here
[20] = biological target: Single-stranded DNA-binding protein (Escherichia coli (strain K12)) (UniProt P0AGE0); experiment: SSB-ssDNA binding inhibitors – biochemical, fluorescence polarization, NIH Clinical Collection, counter-screen for HCV NS3 helicase inhibitor project (AID 743271; in the data active means inhibition above about 28%); conditions: E. coli SSB-DNA binding, stronger effect = higher value, concentration not given here
[21] = measured here: combination with BGB IC40, at 0.05 µM
[22] = measured here: combination with cisplatin, at 0.5 µM
[23] = measured here: combination with cisplatin, at 5 µM
[24] = measured here: combination with BGB at IC20, at 0.5 µM
[25] = measured here: combination with cisplatin at IC20, at 0.5 µM
[26] = measured here: combo with BGB at IC20, at 0.5 µM
[27] = measured here: combo with cisplatin at IC20, at 0.5 µM
[28] = measured here: inhibition with BGB combination, at 0.05 µM
[29] = measured here: inhibition with cisplatin combination, at 0.05 µM
[30] = BGB combination, concentration series, at 5 µM
[31] = cisplatin combination, concentration series, at 5 µM
[32] = measured here: combo with BGB IC20
[33] = measured here: combo with cisplatin IC20

Sequence of ATP-dependent translocase ABCB1 (Homo sapiens) (P08183 whole entry, looked up): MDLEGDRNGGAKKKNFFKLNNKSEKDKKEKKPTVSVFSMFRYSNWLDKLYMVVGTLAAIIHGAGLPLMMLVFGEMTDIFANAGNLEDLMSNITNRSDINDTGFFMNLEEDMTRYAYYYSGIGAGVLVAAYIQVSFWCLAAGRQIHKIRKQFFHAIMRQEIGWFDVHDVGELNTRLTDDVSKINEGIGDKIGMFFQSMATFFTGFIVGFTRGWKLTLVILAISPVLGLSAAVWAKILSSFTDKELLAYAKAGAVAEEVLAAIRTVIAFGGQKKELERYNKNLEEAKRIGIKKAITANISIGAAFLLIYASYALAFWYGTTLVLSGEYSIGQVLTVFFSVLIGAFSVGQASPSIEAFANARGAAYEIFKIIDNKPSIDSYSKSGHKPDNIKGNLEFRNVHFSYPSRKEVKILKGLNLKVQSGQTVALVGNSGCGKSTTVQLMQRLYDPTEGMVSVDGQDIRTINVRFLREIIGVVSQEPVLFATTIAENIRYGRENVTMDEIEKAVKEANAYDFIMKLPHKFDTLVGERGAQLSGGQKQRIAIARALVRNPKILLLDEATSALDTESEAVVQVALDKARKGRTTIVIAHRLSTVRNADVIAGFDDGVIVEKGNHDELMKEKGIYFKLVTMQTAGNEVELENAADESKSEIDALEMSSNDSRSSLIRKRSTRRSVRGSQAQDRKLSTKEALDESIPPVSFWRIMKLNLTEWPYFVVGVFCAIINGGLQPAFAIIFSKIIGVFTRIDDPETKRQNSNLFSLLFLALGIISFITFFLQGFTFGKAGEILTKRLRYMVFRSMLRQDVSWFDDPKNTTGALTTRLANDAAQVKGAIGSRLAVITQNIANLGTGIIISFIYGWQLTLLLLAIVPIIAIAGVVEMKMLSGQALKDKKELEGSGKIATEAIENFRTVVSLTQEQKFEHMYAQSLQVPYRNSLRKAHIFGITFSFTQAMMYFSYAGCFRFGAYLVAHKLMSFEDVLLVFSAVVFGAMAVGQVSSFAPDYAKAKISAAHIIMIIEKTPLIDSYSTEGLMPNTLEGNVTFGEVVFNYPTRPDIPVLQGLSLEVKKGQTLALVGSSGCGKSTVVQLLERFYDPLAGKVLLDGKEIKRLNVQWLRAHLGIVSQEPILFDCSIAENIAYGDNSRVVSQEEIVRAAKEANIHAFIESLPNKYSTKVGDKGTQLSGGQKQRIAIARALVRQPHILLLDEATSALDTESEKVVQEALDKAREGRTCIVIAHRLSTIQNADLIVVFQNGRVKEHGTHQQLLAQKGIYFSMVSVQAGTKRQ

CC1=C(/C=C/C(C)=C/C=C/C(C)=C/C(=O)Nc2ccc(O)cc2)C(C)(C)CCC1
fold fluorescence [1]: 6.05 (inactive)

COc1cc(N)c(Cl)cc1C(=O)NC1CCN(CCCOc2ccc(F)cc2)CC1OC (stereo not drawn)
fluorescence slope change [2]: 62% (active)

O=C(O)CN(CC(=O)O)Cc1cc2c(-c3ccccc3C(=O)O)c3cc(CN(CC(=O)O)CC(=O)O)c(=O)cc-3oc2cc1O
inhibition [3]: -215%
score [4]: 1.05
rescue above control [5]: -5.14
cytochrome c release ratio [6]: 0.86
inhibition of aggregation [7]: 0%
glutamate uptake change [8]: 13.5%
inclusion score [9]: 0
aggregation suppression score [10]: 0.687

CC[C@@H](CO)NCCN[C@@H](CC)CO
inhibition [3]: -11.7%
score [4]: 1.09
rescue above control [5]: 2.87
cytochrome c release ratio [6]: 1.07
inhibition of aggregation [7]: 43.6%
glutamate uptake change [8]: -22.3%
inclusion score [9]: 2
aggregation suppression score [10]: 1.18

Nc1ncn([C@H]2C[C@H](O)[C@@H](CO)O2)c(=O)n1
inhibition ([11]; at 0.5 µM): -7.33% (inactive)
inhibition [11, 21]: -12.1%
inhibition [11, 22]: -1.56%
inhibition [11, 23]: -10.1%
inhibition ([12]; at 0.5 µM): -25.9% (inactive)
inhibition [12, 24]: -12.6%
inhibition [12, 25]: -67.9%
inhibition ([13]; at 0.5 µM): 30.9% (inactive)
inhibition [13, 26]: 47.3%
inhibition [13, 27]: 31.6%
inhibition ([14]; at 0.5 µM): 16.5% (inactive)
inhibition [14, 28]: 5.24%
inhibition [14, 29]: -1.44%
inhibition ([15]; at 0.5 µM): -4.56% (inactive)
inhibition [15, 22]: -4.46%
inhibition [15, 23]: 0.176%
inhibition [16, 30]: 32.1%
inhibition ([16]; at 0.5 µM): 25% (inactive)
inhibition [16, 31]: 40.5%
inhibition [17]: 26.9% (inactive)
inhibition [17, 32]: 27.2%
inhibition [17, 33]: 20.4%

CC(=O)NC(Cc1ccccc1)C(=O)O (stereo not drawn)
inhibition [3]: 6.15%
score [4]: 1.35
rescue above control [5]: 4.38
cytochrome c release ratio [6]: 0.42
inhibition of aggregation [7]: 85.9%
glutamate uptake change [8]: 12.1%
inclusion score [9]: 2
aggregation suppression score [10]: 1.23

CCN(CC)CCOc1ccc2c(c1)C(=O)c1cc(OCCN(CC)CC)ccc1-2
inhibition [3]: -90.6%
score [4]: 1.3
rescue above control [5]: -4.59
cytochrome c release ratio [6]: 0.81
inhibition of aggregation [7]: 63.2%
glutamate uptake change [8]: 22.5%
aggregation suppression score [10]: 1.61

Nc1nc(Cl)nc2c1ncn2[C@@H]1O[C@H](CO)[C@@H](O)[C@@H]1F
inhibition ([11]; at 0.5 µM): -12.4% (inactive) and -0.15% (inactive)
inhibition [11, 21]: -16.1% and -38.3%
inhibition [11, 22]: 76.7% and 60.5%
inhibition [11, 23]: 89.1% and 86.1%
inhibition ([12]; at 0.5 µM): 79.4% (inactive) and 75.9% (inactive)
inhibition [12, 24]: 67.5% and 66%
inhibition [12, 25]: 88.5% and 80.9%
inhibition ([13]; at 0.5 µM): 92.5% (active) and 92.1% (active)
inhibition [13, 26]: 86.9% and 84.3%
inhibition [13, 27]: 96.9% and 97.4%
inhibition ([14]; at 0.5 µM): 42.4% (inactive) and 38.2% (inactive)
inhibition [14, 28]: -20.1% and -11.3%
inhibition [14, 29]: -17.8% and -24.8%
inhibition ([15]; at 0.5 µM): 9.11% (inactive) and 33.6% (inactive)
inhibition [15, 22]: 55% and 57.2%
inhibition [15, 23]: 80.6% and 87.7%
inhibition [16, 30]: 76.8% and 56.9%
inhibition ([16]; at 0.5 µM): 50.9% (inactive) and 49.8% (inactive)
inhibition [16, 31]: 99% and 94.5%
inhibition [17]: 68.3% (inactive) and 72.7% (inactive)
inhibition [17, 32]: 68.2% and 76%
inhibition [17, 33]: 58.4% and 59.2%

CC(C)=CCC/C(C)=C/CO
inhibition [3]: 23.2%
score [4]: 1.12
rescue above control [5]: 3.94
cytochrome c release ratio [6]: 1.17
inhibition of aggregation [7]: 60.6%
glutamate uptake change [8]: 5.29%
inclusion score [9]: 2
aggregation suppression score [10]: 1.02

CC(=O)OCC(=O)[C@@]1(O)CCC2C3CCC4=CC(=O)CC[C@]4(C)C3[C@@H](O)C[C@@]21C (stereo partly drawn)
inhibition [3]: 6.86%
score [4]: 1.36
rescue above control [5]: -8.68
cytochrome c release ratio [6]: 1.12
inhibition of aggregation [7]: 66.2%
glutamate uptake change [8]: 16.2%
inclusion score [9]: 2
aggregation suppression score [10]: 0.966

CN(C)CCCOc1nn(Cc2ccccc2)c2ccccc12
fluorescence slope change [2]: 153% (active)

FC(F)(F)c1ccccc1-n1ccnc1
fold fluorescence [1]: 8.97 [at 235.7 µM] (inactive)

CC#C[C@]1(O)CC[C@H]2[C@@H]3CCC4=CC(=O)CCC4=C3[C@@H](c3ccc(N(C)C)cc3)C[C@@]21C
fluorescence slope change [2]: 142% (active)
fluorescence ratio [18]: 0.97 (inactive)
inhibition [19]: 2.4% (inactive)
inhibition [20]: -1.18% (inactive)

C[C@@H](CN1CC(=O)NC(=O)C1)N1CC(=O)NC(=O)C1
inhibition ([11]; at 0.5 µM): -13.2% (inactive)
inhibition [11, 21]: -25.5%
inhibition [11, 22]: -32.2%
inhibition [11, 23]: -35.9%
inhibition ([12]; at 0.5 µM): -49.6% (inactive)
inhibition [12, 24]: -22.2%
inhibition [12, 25]: -110%
inhibition ([13]; at 0.5 µM): -16.4% (inactive)
inhibition [13, 26]: -23.7%
inhibition [13, 27]: -12.8%
inhibition ([14]; at 0.5 µM): -10.9% (inactive)
inhibition [14, 28]: -2.15%
inhibition [14, 29]: -21.4%
inhibition ([15]; at 0.5 µM): -10.5% (inactive)
inhibition [15, 22]: -11.4%
inhibition [15, 23]: -5.98%
inhibition [16, 30]: -10.8%
inhibition ([16]; at 0.5 µM): -7.98% (inactive)
inhibition [16, 31]: -4.24%
inhibition [17]: 0.89% (inactive)
inhibition [17, 32]: -5.32%
inhibition [17, 33]: 12.3%

CN(C)C/C=C(/c1ccc(Br)cc1)c1cccnc1
fluorescence slope change [2]: 159% (active)

CC(C)CC(=O)N[C@H](C(=O)N[C@H](C(=O)N[C@@H](CC(C)C)[C@@H](O)CC(=O)N[C@@H](C)C(=O)N[C@@H](CC(C)C)[C@@H](O)CC(=O)O)C(C)C)C(C)C (Isovaleryl-VV[Sta]A[Sta]-OH)
fold fluorescence [1]: 4.93 [at 72.9 µM] (inactive)

CCCCCOC(=O)Nc1nc(=O)n([C@@H]2O[C@H](C)[C@@H](O)[C@H]2O)cc1F
inhibition ([11]; at 0.5 µM): -36.3% (inactive) and -17.9% (inactive)
inhibition [11, 21]: -77.2% and -11.6%
inhibition [11, 22]: -36.7% and -43%
inhibition [11, 23]: -42.5% and -67.7%
inhibition ([12]; at 0.5 µM): -110% (inactive) and -37.4% (inactive)
inhibition [12, 24]: -124% and -32.3%
inhibition [12, 25]: -103% and -72.6%
inhibition ([13]; at 0.5 µM): -17.2% (inactive) and -2.76% (inactive)
inhibition [13, 26]: -8.55% and -7.81%
inhibition [13, 27]: -34.6% and 2.4%
inhibition ([14]; at 0.5 µM): -11.5% (inactive) and 9.77% (inactive)
inhibition [14, 28]: -37.1% and -7.89%
inhibition [14, 29]: -5.98% and 11.7%
inhibition ([15]; at 0.5 µM): -21.1% (inactive) and -14.8% (inactive)
inhibition [15, 22]: -19.7% and -16.3%
inhibition [15, 23]: -95.1% and -10.2%
inhibition [16, 30]: -26.2% and 5.45%
inhibition ([16]; at 0.5 µM): -11.8% (inactive) and 4.86% (inactive)
inhibition [16, 31]: -6.41% and 4.95%
inhibition [17]: -8.94% (inactive) and 6.03% (inactive)
inhibition [17, 32]: -11% and -1.61%
inhibition [17, 33]: -23.1% and 9.49%

CCCCCCCCCCCCCCCC(=O)NCCO
fold fluorescence [1]: 4.46 (inactive)

NS(=O)(=O)c1cc(Cl)c(Cl)c(S(N)(=O)=O)c1
fluorescence slope change [2]: 82.9% (active)

Clc1ccc(C(Cn2ccnc2)OCc2c(Cl)cccc2Cl)c(Cl)c1 (stereo not drawn)
fluorescence slope change [2]: 107% (active)
